This is an account of results in a collection of fitness landscapes (doi:10.1016/j.celrep.2020.107928).

The full ranking holds about 81,000 sequences; the median of “one-hybrid fitness for binding parS DNA” is about -0.17, and the highest 2% start at about 0.51. The full list was thinned out, with the highest values kept by preference.

First the molecules themselves.
B1: Caulobacter ParB omega fusion; a variant is named by its letters at X, in order, B8GW30 (parent)
chain: MESVVVGEPGMSEGRRGLGRGLSALLGEVDAAPAQAPGEQLGGSREAPIEILQRNPDQPRRTFREEDLEDLSNSIREKGVLQPILVRPSPDTAGEYQIVAGERAWRAAQRAGLKTVPIMVRELDDLAVLEIGIIENVQRADLNVLEEALSYKVLMEKFERTQENIAQTIGKSXSHVANXMRLLXLPDEVQSYLVSGELTAXHARAIAAAADPVALAKQIIEGGLSVRETEALARKAPNLSAGKSKGGRPPRVKDTDTQALESDLSSVLGLDVSIDHRGSTGTLTITYATLEQLDDLCNRLTRGI

In the test the parent is B1. As to the kind of experiment: one-hybrid fitness for binding parS DNA (scaled: cognate 1, non-cognate 0); higher = stronger binding. The settings on record: with parS DNA site. The gist of the method:
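Fitness is the rescaled log change in variant-to-wild-type read ratio, measured by Illumina sequencing of plasmids before and after bacterial one-hybrid selection. The scale puts cognate at 1 and non-cognate at 0. Selection of Caulobacter ParB libraries, four specificity codons randomised, took place in E. coli USO with a HIS3 reporter, site 19 bp from the promoter, over 48 hours at 37°C on M9-minus-histidine with 0.1 mM IPTG and 5 mM 3-AT.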
Take RVIT: the “one-hybrid fitness for binding parS DNA” value was 0.703.

Consider RVIQ, for which the “one-hybrid fitness for binding parS DNA” value is no more than 0.2.

In the case of RVIF, the “one-hybrid fitness for binding parS DNA” value was no more than 0.2.

Consider RVPT, for which the “one-hybrid fitness for binding parS DNA” value is 0.529.

Regarding RVPM, the “one-hybrid fitness for binding parS DNA” value was no more than 0.2.

Consider RVPK, for which the “one-hybrid fitness for binding parS DNA” value was no more than 0.2.

For the variant CFTG, the “one-hybrid fitness for binding parS DNA” value is no more than 0.2.

Regarding TTVP, the “one-hybrid fitness for binding parS DNA” value is no more than 0.2.

As for PCIV, the “one-hybrid fitness for binding parS DNA” value was no more than 0.2.

For RNRA, the “one-hybrid fitness for binding parS DNA” value was 0.534.

As for RNNA, the “one-hybrid fitness for binding parS DNA” value was 0.529.

On to RNWA, for which the “one-hybrid fitness for binding parS DNA” value stood at 0.294.

With RNDA, the “one-hybrid fitness for binding parS DNA” value is 0.354.

On to RNVA, for which the “one-hybrid fitness for binding parS DNA” value came out at 0.312.

RNSA: the “one-hybrid fitness for binding parS DNA” value came out at 0.495.

In the case of RNKA, the “one-hybrid fitness for binding parS DNA” value came out at 0.541.

For the variant RNQA, the “one-hybrid fitness for binding parS DNA” value is 0.489.

Consider RNYA, for which the “one-hybrid fitness for binding parS DNA” value was 0.467.

Consider CRFC, for which the “one-hybrid fitness for binding parS DNA” value was no more than 0.2.

For the variant AKST, the “one-hybrid fitness for binding parS DNA” value was no more than 0.2.

For DDYL, the “one-hybrid fitness for binding parS DNA” value was no more than 0.2.

Regarding DYFD, the “one-hybrid fitness for binding parS DNA” value was no more than 0.2.

RYQR: the “one-hybrid fitness for binding parS DNA” value was no more than 0.2.

On to QVQY, for which the “one-hybrid fitness for binding parS DNA” value is no more than 0.2.

On to RMTI, for which the “one-hybrid fitness for binding parS DNA” value is no more than 0.2.

As to KKRY, the “one-hybrid fitness for binding parS DNA” value was no more than 0.2.

IVRC: the “one-hybrid fitness for binding parS DNA” value was no more than 0.2.

As to DLVM, the “one-hybrid fitness for binding parS DNA” value is no more than 0.2.

For RNDM, the “one-hybrid fitness for binding parS DNA” value was no more than 0.2.

On to RNNH, for which the “one-hybrid fitness for binding parS DNA” value was no more than 0.2.

Take RNDG: the “one-hybrid fitness for binding parS DNA” value came out at 0.679.

Turning to RNDK, the “one-hybrid fitness for binding parS DNA” value is no more than 0.2.

For RNNN, the “one-hybrid fitness for binding parS DNA” value is 0.385.

Take RNNG: the “one-hybrid fitness for binding parS DNA” value was found to be 0.948.

LLYC: the “one-hybrid fitness for binding parS DNA” value is no more than 0.2.

DVVM: the “one-hybrid fitness for binding parS DNA” value is no more than 0.2.

PAYG: the “one-hybrid fitness for binding parS DNA” value is no more than 0.2.

In the case of PDSP, the “one-hybrid fitness for binding parS DNA” value is no more than 0.2.

Regarding THIF, the “one-hybrid fitness for binding parS DNA” value is no more than 0.2.

For ESHS, the “one-hybrid fitness for binding parS DNA” value is no more than 0.2.

Consider VADN, for which the “one-hybrid fitness for binding parS DNA” value is no more than 0.2.

Take RMHS: the “one-hybrid fitness for binding parS DNA” value came to 0.979.

Take RMHN: the “one-hybrid fitness for binding parS DNA” value turned out to be 0.482.

Take RKHN: the “one-hybrid fitness for binding parS DNA” value stood at 0.375.

For RKHD, the “one-hybrid fitness for binding parS DNA” value is no more than 0.2.

RFHS: the “one-hybrid fitness for binding parS DNA” value worked out at 0.996.

Consider RFHH, for which the “one-hybrid fitness for binding parS DNA” value is no more than 0.2.

As to RPHS, the “one-hybrid fitness for binding parS DNA” value was no more than 0.2.

Turning to RKHS, the “one-hybrid fitness for binding parS DNA” value stood at 0.832.

Take RCHD: the “one-hybrid fitness for binding parS DNA” value is no more than 0.2.

Consider RMHD, for which the “one-hybrid fitness for binding parS DNA” value is no more than 0.2.

In the case of RFHP, the “one-hybrid fitness for binding parS DNA” value is no more than 0.2.

With RCHS, the “one-hybrid fitness for binding parS DNA” value amounted to 0.953.

Regarding SNSI, the “one-hybrid fitness for binding parS DNA” value is no more than 0.2.

Regarding KYKR, the “one-hybrid fitness for binding parS DNA” value is no more than 0.2.

On to WCAL, for which the “one-hybrid fitness for binding parS DNA” value was no more than 0.2.

For YGRT, the “one-hybrid fitness for binding parS DNA” value is no more than 0.2.

With RSHH, the “one-hybrid fitness for binding parS DNA” value is no more than 0.2.

In the case of RAHS, the “one-hybrid fitness for binding parS DNA” value was found to be 0.985.

Take RSHS: the “one-hybrid fitness for binding parS DNA” value was found to be 1.

For RSHP, the “one-hybrid fitness for binding parS DNA” value was no more than 0.2.

Turning to RAHN, the “one-hybrid fitness for binding parS DNA” value amounted to 0.481.

As to RAHD, the “one-hybrid fitness for binding parS DNA” value was no more than 0.2.

As to WEGR, the “one-hybrid fitness for binding parS DNA” value is no more than 0.2.

Take ADSS: the “one-hybrid fitness for binding parS DNA” value was no more than 0.2.

Regarding ALSE, the “one-hybrid fitness for binding parS DNA” value is no more than 0.2.

In the case of KLGY, the “one-hybrid fitness for binding parS DNA” value is no more than 0.2.

With RVAN, the “one-hybrid fitness for binding parS DNA” value was determined as 0.452.

In the case of RVFN, the “one-hybrid fitness for binding parS DNA” value worked out at 0.399.

On to RVFD, for which the “one-hybrid fitness for binding parS DNA” value was no more than 0.2.

As for RVAS, the “one-hybrid fitness for binding parS DNA” value is 1.01.

In the case of RVFS, the “one-hybrid fitness for binding parS DNA” value is 1.03.

Consider RVAH, for which the “one-hybrid fitness for binding parS DNA” value worked out at 0.225.

With PPTK, the “one-hybrid fitness for binding parS DNA” value is no more than 0.2.

For the variant IPLI, the “one-hybrid fitness for binding parS DNA” value is no more than 0.2.

Turning to QGDC, the “one-hybrid fitness for binding parS DNA” value is no more than 0.2.

For PYSF, the “one-hybrid fitness for binding parS DNA” value is no more than 0.2.

As for RMDW, the “one-hybrid fitness for binding parS DNA” value was no more than 0.2.

In the case of RMYW, the “one-hybrid fitness for binding parS DNA” value came to 0.216.

Regarding RMKW, the “one-hybrid fitness for binding parS DNA” value is 0.694.

With RMVW, the “one-hybrid fitness for binding parS DNA” value stood at 0.23.

On to RCKW, for which the “one-hybrid fitness for binding parS DNA” value came to 0.367.

Take RMRW: the “one-hybrid fitness for binding parS DNA” value was 0.586.

In the case of MALS, the “one-hybrid fitness for binding parS DNA” value was no more than 0.2.
